SMILES strings stand for the structures. The whole screen tested about 2,100 compounds, of which about 670 (32%) were called active. About 50% were inconclusive and are not listed. The list shows a part of the results. Values without a mark were called inactive. Calls follow the shape of the dose curve; as a rule, active = well fitted inhibition curve with a large enough effect; inconclusive = small, poorly fitted or top-dose-only effect; inactive = no such curve, though single readings can be large or run the other way.
% is scaled to controls: 0 for no effect and ±100 for the full control effect; potency is read from the fitted curve at half-maximal effect.

The nature of the experiment: CMV-Luciferase Counterscreen for Inhibitors of ATXN expression. Also: nearly all actives have a fitted effect of over 55% in size. To be noted: HEK-293 CMV-luciferase reporter, luminescence, 24 h; series mostly up to 57.5 µM.
For the compound `O=C1C=C(Nc2ccccc2O)c2ccccc2C1=O`, the Potency is 10 µM (active).
Still for that read-out and setting: for `NNC(=O)c1nc(-c2ccccc2)cc(-c2ccccc2)n1` the value was “inactive”.
Same read-out and setting: for `COc1ccc(/C=C/C(=O)Nc2ccc(C)c(S(=O)(=O)N3CCOCC3)c2)cc1` the value was 10 µM (active).
For the compound `CC(C)C[C@H](NC(=O)c1[nH]cnc1C(=O)Nc1ccc(CNC(=O)OC(C)(C)C)cc1)C(=O)OCc1ccccc1`, the activity change, negative = inhibition was -24.4% [at 11.4 µM].
As for `Cc1ccnc(NC(=O)CCCc2c[nH]c3ccccc23)c1`, the activity change, negative = inhibition was 484% [at 11.4 µM].
Same read-out and setting: for `CC(C)[C@H](CO)Nc1nc(NCc2ccc(S(N)(=O)=O)cc2)c2ncn(C(C)C)c2n1` the value was 41.8% [at 11.4 µM].
As to `Cc1ccc(SC2=C(Sc3ccc(C)cc3)C(=O)c3ccccc3C2=O)cc1`, the Potency result is “inactive”.
The same measure, in the same setting: the figure for `COCCCn1c(N)c(-c2nc3ccccc3n2C)c2nc3ccccc3nc21` is 17.8 µM (active); for `CC1(C)Cc2c(c(-c3ccco3)nc3sc4c(NCCN5CCOCC5)ncnc4c23)CO1` it is “inactive”.
For the compound `O=c1c2c(nc3c(-c4cccc(Br)c4)c[nH]n13)CCCC2`, the Potency was 3.55 µM (active).
On the same count and under the same terms, for `Cc1sc2nc(CN3CCCC3)nc(N3CCC(C(N)=O)CC3)c2c1C` the value was “inactive”.
On to `CCn1c(C)nc2cc(C(=O)N/N=C/c3cccc(OC)c3O)ccc21`, for which the Potency was 2.51 µM (active).
For `O=C1C(SCCO)=C(SCCO)C(=O)c2ccccc21`, the Potency was 8.91 µM (active).
Same read-out and setting: the figure for `O=C(C1CCC(CNS(=O)(=O)c2cccs2)CC1)N1CCN(c2ccc(F)cc2)CC1` (stereo unspecified) is 4.47 µM (active).
Same read-out and setting: for `CCc1ccc(N2CC(C(=O)N/N=C/c3cc([N+](=O)[O-])ccc3O)CC2=O)cc1` (stereo unspecified) the value was 10 µM (active); for `COc1cccc2c1C(=N)c1c(O)c3c(c(O)c1C2=O)CC(O)(C(C)=O)CC3OC1CC(N)C(O)C(C)O1` (stereo unspecified), 0.282 µM (active); for `COC(=O)c1c(NC(=O)c2ccc([N+](=O)[O-])o2)sc2c1CCN(C(C)C)C2`, 15.8 µM (active).
As to `Cc1cc(C)c(C(=O)/C=C/c2ccc(C(C)C)cc2)c(=O)[nH]1`, the Potency was 8.91 µM (active).
The same measure, in the same setting: the figure for `CCCCCCn1c2c(c(=N)c3c1CCC3)CCC2` is 2.51 µM (active).
On to `CN(C)C(=O)c1cccc(-c2cnc3c(NC=O)cc(-c4ccc(F)cc4)cn23)c1`, for which the activity change, negative = inhibition is 49.3% [at 11.4 µM].
On to `CCOC(=O)c1c(NC(=O)COC(=O)CNC(=O)c2ccco2)sc(C)c1C`, for which the activity change, negative = inhibition was 24.5% [at 11.4 µM].
As to `CC1(C)c2[nH]c3ccccc3c2C[C@H]2C(=O)N(Cc3cccc(F)c3)C(=O)N21`, the Potency was 20 µM (active).
Still for that read-out and setting: for `Cn1c(=O)c2cc(NC(=O)Nc3cccnc3)ccc2n1Cc1ccc(Cl)cc1` the value was “inactive”.
As for `O=C(N/N=C/c1cc(Br)ccc1O)c1ccncc1`, the Potency was 1 µM (active).
With `Cc1sc2ncnc(NCC(O)c3ccc([N+](=O)[O-])cc3)c2c1C` (stereo unspecified), the Potency was 5.62 µM (active).
The same measure, in the same setting: the entry for `C(=N\NC(=Nc1ccccc1)c1ccccn1)/c1ccccn1` is “inactive”; for `O=C(Nc1ccc(F)cc1)Nc1cc(OCC(F)(F)F)cc(OCC(F)(F)F)c1` it is 3.98 µM (active); for `NC(=O)CC(NC(=O)Cc1ccc(Br)cc1)c1ccc(NC2CCCC2)c([N+](=O)[O-])c1` (stereo unspecified) it is 3.16 µM (active).
On the same count and under the same terms, for `O=C(CSc1nnc(-c2ccc(Br)cc2)o1)Nc1cccc(C(=O)O)c1` the value was 4.47 µM (active); for `O=C(Nc1nnc(-c2ccc(F)cc2)o1)c1cc(Cl)sc1Cl`, 10 µM (active).
In the case of `C=CCn1c(COc2ccccc2)nnc1SCC(=O)N/N=C/c1cc(Cl)ccc1O`, the Potency entry is “inactive”.
Turning to `N/C(=C\C(=O)c1cc(Cl)ccc1O)C(Cl)(Cl)Cl`, the activity change, negative = inhibition was 21.6% [at 11.4 µM].
On to `NC(Cc1ccc(C(F)(F)F)cc1)c1csc(Nc2ccc(C(=O)NCc3ccco3)cn2)n1` (stereo unspecified), for which the activity change, negative = inhibition is -23.4% [at 11.4 µM].
As for `Clc1ccccc1C(c1ccccc1)(c1ccccc1)n1ccnc1`, the Potency is 3.16 µM (active).
Still for that read-out and setting: the entry for `NC(Cc1ccc(Cl)cc1)c1csc(Nc2cc(NCCCO)ncn2)n1` (stereo unspecified) is “inactive”.
Take `COc1cc2c3nnc(-c4ccc(F)cc4)c-3cn(Cc3ccc(F)cc3)c2cc1OC`: the activity change, negative = inhibition was -11.8% [at 11.4 µM].
Still for that read-out and setting: the figure for `CCNc1ccc(Br)cc(C(=O)/C=C/c2ccccc2Cl)c1=O` is -8.42% [at 11.4 µM].
As for `N=c1c2c(n(Cc3cccc(Cl)c3)c3c1CCC3)CCCC2`, the Potency is 3.16 µM (active).
On to `O=C(CCCN1C(=O)S/C(=C\c2ccccc2)C1=O)NNC(=O)c1ccccc1O`, for which the Potency was 2.24 µM (active).
On the same count and under the same terms, for `CCc1cc(-c2nnn(CCC3COCCO3)c2CC)ccc1-c1cn(CCc2c[nH]c3ccccc23)nn1` (stereo unspecified) the value was 4.47 µM (active); for `Oc1ccc(C2CNCc3sccc32)cc1O` (stereo unspecified), “inactive”; for `Cc1ccc(Cc2cnc(NC(=O)/C(C#N)=C/c3ccc(-c4cccc([N+](=O)[O-])c4)o3)s2)cc1`, “inactive”.
Still for that read-out and setting: for `COc1cc(C(=O)Oc2cccc(Nc3ncnc4ccccc34)c2)cc(OC)c1OC` the value was 3.98 µM (active).
Turning to `CC(C)(C)OC(=O)N1CCC(c2c(C(=O)NCC3CCN(C4CCCC4)C3)cnn2-c2cccc(Cl)c2)CC1` (stereo unspecified), the activity change, negative = inhibition was -22.1% [at 11.4 µM].
With `O=C(N/N=C/c1ccc(O)cc1O)c1ccc(CN2C(=O)c3cccc4cccc2c34)cc1`, the Potency was 1.78 µM (active).
Take `C=CCOC(=O)C1=C(C)NC(SCC)=C(C#N)C1c1ccc(Cl)cc1` (stereo unspecified): the Potency is 20 µM (active).
On the same count and under the same terms, the figure for `Cc1c(C(=O)Nc2nonc2-c2ccc(F)cc2)oc2ccc(F)cc12` is 11.2 µM (active); for `Cc1nc(C(F)(F)F)c(C(=O)N/N=C(\N)c2ccccn2)s1` it is 10 µM (active).
With `CCN(CC)S(=O)(=O)c1ccc(N/N=C/c2ccc(O)cc2O)nc1`, the Potency is 1.26 µM (active).
Same read-out and setting: the figure for `c1nc(CCO[C@H]2CCCCO2)cc2cc3c(cc12)OCO3` is 3.16 µM (active); for `COc1ccc(-c2cc(NC=O)c3ncc(-c4cccc(C(=O)NCCN(C)C)c4)n3c2)cc1` it is “inactive”; for `CCN(CC)c1cc(C)c2cc(NC(=O)c3ccccc3OC)ccc2n1` it is “inactive”.
On to `COc1ccc(F)cc1-c1cc(NC=O)c2ncc(-c3cccc(C(=O)N(C)C)c3)n2c1`, for which the activity change, negative = inhibition is -8.79% [at 11.4 µM].
Turning to `CC(C(=O)c1ccc(-c2ccccc2)cc1)[n+]1cccc(NC(=O)c2ccccc2)c1` (stereo unspecified), the activity change, negative = inhibition is -21.8% [at 11.4 µM].
On the same count and under the same terms, the figure for `COc1cc2cc(C(=O)NC(C)c3cccc4ccccc34)c(N)nc2cc1OC` (stereo unspecified) is -29.5% [at 11.4 µM].
For `O=C(Nc1ccc(Cl)cc1)Nc1nc(-c2sccc2Br)cs1`, the Potency entry is “inactive”.
Same read-out and setting: the figure for `CCN(CC)c1nc(-c2ccccn2)nc(-c2ccccc2)c1C#N` is 7.08 µM (active); for `O=C(C1CCC(CNS(=O)(=O)c2cccc3nsnc23)CC1)N1CC=C(c2ccccc2)CC1` (stereo unspecified) it is 3.16 µM (active); for `CN(C)CCCNC(=O)/C=C/c1ccc(OCc2c(F)cccc2Cl)cc1` it is “inactive”.
On the same count and under the same terms, the figure for `O=C(N/N=C/c1cc([N+](=O)[O-])ccc1O)c1cccc(N2CCCC2=O)c1` is 7.94 µM (active); for `CC(C)(C)c1cc(C(=O)N/N=C/c2ccc([N+](=O)[O-])s2)n[nH]1` it is 11.2 µM (active).
For `COc1cc2c3nnc(-c4ccc(F)cc4)c-3cn(Cc3ccccc3F)c2cc1OC`, the activity change, negative = inhibition was 65% [at 11.4 µM].
In the case of `CC(C)CC(=NNC(=O)c1ccncc1)c1cc(Cl)ccc1O`, the Potency is 0.282 µM (active).
Still for that read-out and setting: the figure for `CN(/N=C/c1cc(Br)cc(Br)c1O)c1cccc(C(F)(F)F)n1` is 11.2 µM (active).
`O=C(Nc1ccccc1N1CCN(C(=O)c2ccccc2)CC1)c1ccc(Br)o1`: the Potency was 28.2 µM (active).
As for `CN(C)CCNC(=O)c1ccc(Cl)c2cc3ccccc3nc12`, the Potency was 10 µM (active).
Regarding `O=C(N/N=C/c1c(O)ccc2ccccc12)c1ccc(CO)nc1`, the Potency is 8.91 µM (active).
Regarding `N#Cc1nc(COc2ccc(-c3ccccc3)cc2)oc1NCc1cccnc1`, the Potency was 3.55 µM (active).
The same measure, in the same setting: the entry for `COC1=CC(=O)C=C(OC)C1(O)CC(C)=O` is “inactive”; for `c1ccc2c(c1)C(=NC1CCCCC1)NC2=NC1CCCCC1` it is “inactive”; for `NNc1ncnc2scc(-c3ccc(Cl)cc3)c12` it is 25.1 µM (active).
Still for that read-out and setting: the figure for `O=C(N/N=C/c1cc([N+](=O)[O-])ccc1O)c1cc(-c2ccccc2)nc2ccccc12` is 1.78 µM (active).
The same measure, in the same setting: for `Cc1ccc(-n2ncc(C(=O)Nc3ccc(Cl)cc3)c2C2CCNCC2)cc1C` the value was “inactive”.
As for `O=c1oc2ccccc2c(O)c1Cc1cc(Cl)c2cccnc2c1O`, the Potency was 10 µM (active).
In the case of `CN(CC(=O)Nc1ccc(Cl)c(C(F)(F)F)c1)C(=O)c1cccnc1Sc1ccccc1`, the Potency entry is “inactive”.
Still for that read-out and setting: the figure for `CCC(=O)NC(c1ccc(Cl)cc1Cl)c1ccc2cccnc2c1O` (stereo unspecified) is 2.24 µM (active).
For the compound `N#Cc1ccccc1NC(=O)C1SC(=Nc2ccccc2)C(C(=O)Nc2ccc(Cl)cc2)=C1N` (stereo unspecified), the activity change, negative = inhibition is -20.6% [at 11.4 µM].
In the case of `COc1ccc(/C=N/Nc2cc(N3CCCC3)nc(N3CCCC3)n2)cc1`, the activity change, negative = inhibition is -17.8% [at 11.4 µM].
`COc1ccccc1N1C(=O)N(C(C)=O)C2C1Nc1ccccc1N2C` (stereo unspecified): the Potency entry was “inactive”.
As for `CCCCC(=O)NC(c1ccc(N(C)C)cc1)c1ccc2cccnc2c1O` (stereo unspecified), the Potency is 1.78 µM (active).
`Cn1c(=O)c(C#N)c(-c2ccc(F)cc2)c2cc(C(=O)c3cc(Cl)cc(Cl)c3O)cnc21`: the Potency was 3.55 µM (active).
Same read-out and setting: for `CN(C)CCOc1ccc(-c2c(-c3ccccc3)sc3ccccc23)cc1` the value was 22.4 µM (active); for `OCCNc1c2ccccc2nc2c(F)c(F)c(F)c(F)c12`, 7.94 µM (active); for `Cc1ccc(C)c(OCCCC(=O)Nc2nccs2)c1`, “inactive”.
Same read-out and setting: for `O=C(Nc1nc(-c2ccccn2)cs1)c1ccc(F)c(S(=O)(=O)N2CCOCC2)c1` the value was 1.78 µM (active); for `CCc1nc2ccc(C(=O)Nc3cc(-c4ccccc4)ccc3OC)cn2c1N(CC)CC(=O)N(C)C`, 31.6 µM (active).

The values are drawn from PubChem BioAssay AID1745847 (National Center for Advancing Translational Sciences (NCATS), 2022).
